Shown is part of a subset that was picked to be rich in hits.
ST2 inh = inhibitors of human ST2 (IL1RL1) binding to IL-33, primary screen, biochemical, AlphaLISA | Interleukin-1 receptor-like 1 (Homo sapiens), Q01638 | inhibition, % for hits at 17 µM | hit rate 2.3% among 78,000 | AID 1259354, 2018 | AlphaLISA ST2-Fc/biotin-IL-33 interaction, 1 h; in the data active = inhibition above about 30%
Target sequence (Q01638 whole entry, looked up): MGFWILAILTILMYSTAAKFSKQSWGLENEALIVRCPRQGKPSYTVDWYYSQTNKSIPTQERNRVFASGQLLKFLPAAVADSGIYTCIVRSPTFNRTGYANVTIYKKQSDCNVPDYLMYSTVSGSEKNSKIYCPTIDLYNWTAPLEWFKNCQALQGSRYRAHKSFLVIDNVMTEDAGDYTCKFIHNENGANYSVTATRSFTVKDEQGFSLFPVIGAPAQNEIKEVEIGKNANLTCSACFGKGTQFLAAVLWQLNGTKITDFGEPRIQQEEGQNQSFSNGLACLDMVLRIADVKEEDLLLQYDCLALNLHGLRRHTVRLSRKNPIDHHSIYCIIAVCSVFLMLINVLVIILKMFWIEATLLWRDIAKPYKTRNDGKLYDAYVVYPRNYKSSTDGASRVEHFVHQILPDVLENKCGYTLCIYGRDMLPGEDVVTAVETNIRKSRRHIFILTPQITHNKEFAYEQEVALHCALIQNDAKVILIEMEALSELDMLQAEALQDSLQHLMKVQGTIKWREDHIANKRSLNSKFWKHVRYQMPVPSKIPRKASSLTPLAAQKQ
Hits are given with their value; . = inactive; ! = not active in a repeat.

SMILES | ST2 inh
O=C(CN1CCN(Cc2ccccc2F)C1=O)NCc1ccccn1 | .
COc1ccc(Cc2nc3cc(C)c(C)cc3n(C)c2=O)cc1Br | .
Cc1[nH]cnc1CN1CCc2[nH]nc(-c3ccc(-c4ccccc4)cc3)c2C1 | .
O=C(c1ccccn1)N1C[C@@H]2OCC(=O)N(Cc3ccccn3)[C@@H]2C1 | .
O=C1C2CCCCC2C(=O)N1c1ccc(Cl)c(F)c1 (stereo not drawn) | .
CCOc1ccc(/C=C2\N=C(c3ccc(Br)cc3)OC2=O)cc1 | .
CCOCc1ccc2c(c1)C1c3ccccc3C2c2ccccc21 | .
Brc1ccc(-c2cc3ccccn3c2)cc1 | 34.0%
Cc1ccc(-c2noc([C@@H]3C[C@H](NS(=O)(=O)c4ccc(C)cc4)CN3C)n2)cc1 | .
Cc1nc(CN(C)C(=O)CC2(c3ccccc3F)CC(=O)N(C3CCCCC3)C2=O)cs1 (stereo not drawn) | .
O=C1CC(Sc2ccccn2)C(=O)N1c1ccc(Br)cc1 (stereo not drawn) | 40%
CC1(C)CC(=O)C2=C(C1)Nc1cc(C(=O)c3ccccc3)ccc1NC2c1cccnc1 (stereo not drawn) | 33%
COc1ccc(NC(=O)Nc2ccc(I)cc2)cc1 | .
O=C1NC(=Nc2ccccc2Cl)S/C1=C/c1ccc([N+](=O)[O-])cc1 | 31%
CN1C[C@@H](NC(=O)CC(C)(C)CC(=O)O)C[C@H]1c1nc(-c2ccc(F)cc2)no1 | 30.0%
CN1C[C@@H](NC(=O)c2ccco2)C[C@H]1c1nc(-c2cccnc2)no1 | 49.0%
C=CCn1c(=O)/c(=C2/Sc3ccccc3N2C)s/c1=C1/C(=O)N(C2CCCCC2)N=C1C | .
COCCN1C(=O)C(O)=C(C(=O)c2cccs2)C1c1ccc(I)cc1 (stereo not drawn) | .
CN1C[C@@H](NC(=O)NCc2ccccc2)C[C@H]1c1nc(-c2ccccc2)no1 | .
O=C1c2ccc([N+](=O)[O-])cc2C(=O)N1CN1CCCCC1 | .
Cc1ccc(C(O)=C2C(=O)C(=O)NC2c2ccc(F)cc2)cc1 (stereo not drawn) | .
CC1=C(C(=O)Nc2ccc(C)cn2)C(c2ccccc2Cl)C2=C(CCCC2=O)N1 (stereo not drawn) | .
O=C(c1cc(-c2ccncc2)nc2ccccc12)N1CCCC1 | .
CCN(CC)c1ccc(CN2CCN(C)CC2)cc1 | 56%
Cn1c(/C=C/c2ccc([N+](=O)[O-])o2)nc2ccc(I)cc2c1=O | .
SMILES | ST2 inh
Cc1onc(-c2ccccc2)c1C(=O)Nc1cc2cccc([N+](=O)[O-])c2oc1=O | 46.0%
CC1CCCCN1C1CN(CCOCc2ccccc2)C1 (stereo not drawn) | .
O=C(NCc1ccc(F)cc1)c1ccc2c(c1)N(Cc1ccccc1F)C(=O)CS2 | .
COc1cc(C(=O)Nc2ccccc2F)cc(OC)c1OC | .
N#Cc1nc(COc2ccccc2Cl)oc1N1CCC(C(N)=O)CC1 | .
COc1cccc(OCC(O)CN2CCOCC2)c1 (stereo not drawn) | .
O=C(O)Cc1c[nH]c2ccc(O)cc12 | 41%!
O=C(CN1C(=O)CC(c2ccccc2)Sc2ccccc21)Nc1ccc2c(c1)OCO2 (stereo not drawn) | .
COc1cc([N+](=O)[O-])ccc1NC(=O)c1c(F)cccc1F | .
CCn1cc(CN2CCC(CNC(=O)c3cnccc3C)C2)cn1 (stereo not drawn) | .
COc1ccc(NC2=C(C)C(=O)CC2)cc1 | .
CCOC(=O)CSc1nc2c(sc3ccccc32)c(=O)n1CCCOC(C)C | .
Cc1cccc(C(=O)Nc2cccc(OCc3cc(=O)n4ccc(C)cc4n3)c2)c1 | .
CC(=O)Nc1ccccc1NC(=O)CCC1CCCCC1 | .
CCN(CCNS(C)(=O)=O)c1ccc(N)c(C)c1 | 35.0%
Cc1ccc(/C=C(\C#N)c2nc3ccc(C)cc3[nH]2)cc1 | 32%
CCN(CC)c1ccc(/C=C2\SC(=O)N(CC(=O)N3CCOCC3)C2=O)cc1 | .
Cc1ccc(S(=O)(=O)NCc2nc3cccnc3n2Cc2ccc(F)cc2)cc1 | .
CCOc1ccccc1NC(=O)c1c(-c2ccccc2Cl)noc1C | .
COc1ccc(NS(=O)(=O)c2ccc(NC(=O)COc3ccccc3)cc2)cc1 | .
COc1ccc(/C=C/C#N)cc1OC | .
COc1ccc(C(=O)OCCCN=C2NS(=O)(=O)c3ccccc32)cc1OC | .
CC(C)N(C(=O)c1ccc(C(=O)NCc2ccc(S(N)(=O)=O)cc2)cc1)C(C)C | .
FC(F)(F)c1cc(-c2ccc(Cl)cc2)nc(N2CCOCC2)n1 | .
O=S(=O)(Nc1c(F)c(F)c(F)c(F)c1F)c1ccccc1 | .
SMILES | ST2 inh
CN1CCCN(Cc2cccc(Cl)c2)CC1 | .
Cc1ncc2c(c1CNC(=O)Cc1ccsc1)CCN(C(=O)C(c1ccccc1)c1ccccc1)C2 | .
O=C(CCc1ccccc1)Nc1ccc(S(=O)(=O)Nc2ncccn2)cc1 | .
COc1ccccc1C1C2=C(CC(C)(C)CC2=O)OC2=C1C(=O)CC(C)(C)C2 | .
O=C(Nc1ccc2nc(-c3ccco3)c(-c3ccco3)nc2c1)N1CCSCC1 | 30.0%
COc1ccc(N=Cc2cc(Br)cc(Br)c2O)c(OC)c1 | .
CCn1c(C2CCN(C(=O)c3ccccc3-n3cncn3)CC2)nn(C)c1=O | .
C=C(C)COc1cccc(C(=O)N2CCCN(C(=O)C3CCCO3)CC2)c1 (stereo not drawn) | .
CN(C)CCN(C)Cc1ccc(F)cc1 | .
CC(O)CCCCCCCCCC1Cc2cc(O)cc(O)c2C(=O)O1 (stereo not drawn) | .
CC1=NN(c2ccc(I)cc2)C(=O)/C1=C/c1ccc(N(C)C)cc1 | 38%
O=c1cc(-c2ccc(O)cc2)oc2c([C@@H]3O[C@H](CO)[C@@H](O[C@@H]4O[C@H](CO)[C@@H](O)[C@H](O)[C@H]4O)[C@H](O)[C@H]3O)c(O)cc(O)c12 | 50%
COc1ccc(Nc2cc(C)nc(Nc3ccc(NC(=O)c4ccc(OC)cc4)cc3)n2)cc1 | 32.0%
C=CCn1c(=O)c(-c2ccc3ccccc3n2)cc2ccccc21 | .
CN(C)CCNC(=O)c1ccc2c(c1)N(Cc1ccc(F)cc1Cl)C(=O)CS2 | .
CC1CC(C)CN(S(=O)(=O)c2ccc(C(=O)Nc3nc(-c4cccs4)cs3)cc2)C1 (stereo not drawn) | .
CCC(=O)Nc1cccc(C(=O)N(Cc2ccccn2)CC(C)C)c1 | .
Cc1ccc(SC(C)C(=O)NCc2cnn3ccccc23)cc1 (stereo not drawn) | .
O=C1Nc2ccccc2N(O)N1c1ccc(F)cc1 | .
O=C1OC(c2ccc3c(c2)OCO3)=N/C1=C\c1ccccc1Br | .
COc1ccc(NC(=O)N[C@H]2C[C@H]3C(=O)N[C@H](Cc4ccccc4)C(=O)N3C2)cc1 | .
CCOc1ccc(-n2c(C)nc3c(cnn3-c3ccc(F)cc3)c2=O)cc1 | .
Nc1ccc2c(c1)OC1(CCCCC1)O2 | 37%
COc1ccccc1C=C1C(=O)OC(C)(c2ccccc2)OC1=O (stereo not drawn) | .
COc1cccc(C(=O)Oc2cccc(N3C(=O)C4C5CCC(C5)C4C3=O)c2)c1 (stereo not drawn) | .
COC(=O)[C@@H]1Cc2ncn(C(C)C)c2CN1S(=O)(=O)c1ccc(C#N)cc1 | 35.0%
COc1ccc(C=Nc2ccc(NC(C)=O)cc2)cc1 | .

Screening data (PubChem BioAssay)
